Reference: PubChem BioAssay AID1159580 (chemical genetic matrix, 2015)
Several values for one entry are separate records, joined by “and”; a condition that tells them apart may be missing. Identical values can stand only once. Hit rate of the full screen: of about 5,500 compounds, about 2,000 (36%) were called active. Roughly 18% stayed inconclusive and do not appear here. Rule as the data show it: active = normalized growth mostly below about 0.91 (no sharp cut-off); inconclusive = no clear call, values can overlap the other calls; inactive = mostly above about 0.92. This is one part of the list.

Test: chemical genetic growth profiling, strain panel (AID 1159580);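 also: tested at 20 µM; growth read once vehicle control cultures reached saturation at 30 °C; 1 = growth at the plate median or of vehicle wells; lower values mean less growth of the strain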
Settings: growth OD

Measured: normalized growth

CC(=O)N1CCCC1C(=O)O (configuration not stated)
inactive: S. cerevisiae deletion strains, locus YAL013W, strain DEP1, active compounds read low 1.01 | S. cerevisiae deletion strains, locus YBR021W, strain FUR4, active compounds read low 0.977 | S. cerevisiae deletion strains, locus YBR229C, strain ROT2, active compounds read low 1.01 | S. cerevisiae deletion strains, locus YCL029C, strain bik1, active compounds read low 1.03 | S. cerevisiae deletion strains, locus YDL035C, strain GPR1, active compounds read low 1.02 | S. cerevisiae deletion strains, locus YDL074C, strain BRE1, active compounds read low 1.02 | S. cerevisiae deletion strains, locus YDL101C, strain DUN1, active compounds read low 1.01 | S. cerevisiae deletion strains, locus YDL134C, strain PPH21, active compounds read low 1.01 | S. cerevisiae deletion strains, locus YDL185W, strain tfp1, active compounds read low 1.02 | S. cerevisiae deletion strains, locus YDL192W, strain arf1, active compounds read low 1.03 | S. cerevisiae deletion strains, locus YDR101C, strain arx1, active compounds read low 1.02 | S. cerevisiae deletion strains, locus YDR150W, strain NUM1, active compounds read low 1.01 | S. cerevisiae deletion strains, locus YDR162C, strain NBP2, active compounds read low 1.01 | S. cerevisiae deletion strains, locus YDR318W, strain mcm21, active compounds read low 1.02 | S. cerevisiae deletion strains, locus YDR388W, active compounds read low 1.02 | S. cerevisiae deletion strains, locus YDR502C, strain sam2, active compounds read low 1.02 | S. cerevisiae deletion strains, locus YEL061C, strain CIN8, active compounds read low 1.01 | S. cerevisiae deletion strains, locus YER110C, active compounds read low 1.03 | S. cerevisiae deletion strains, locus YER155C, strain BEM2, active compounds read low 1 | S. cerevisiae deletion strains, locus YER167W, strain BCK2, active compounds read low 1.01 | S. cerevisiae deletion strains, locus YGL078C, strain dbp3, active compounds read low 1.02 | S. cerevisiae deletion strains, locus YGL086W, strain mad1, active compounds read low 1.01 | S. cerevisiae deletion strains, locus YGL248W, strain PDE1, active compounds read low 1.01 | S. cerevisiae deletion strains, locus YGR078C, strain PAC10, active compounds read low 1 | S. cerevisiae deletion strains, locus YGR135W, strain pre9, active compounds read low 1.02 | S. cerevisiae deletion strains, locus YGR229C, strain SMI1, active compounds read low 0.99 | S. cerevisiae deletion strains, locus YGR252W, strain gcn5, active compounds read low 1.03 | S. cerevisiae deletion strains, locus YHR030C, strain SLT2, active compounds read low 1.01 and 0.953 | S. cerevisiae deletion strains, locus YHR079C, strain IRE1 (second series), active compounds read low 1.02 | S. cerevisiae deletion strains, locus YHR079C, strain IRE1, active compounds read low 0.975 | S. cerevisiae deletion strains, locus YHR094C, strain hxt1, active compounds read low 1.02 | S. cerevisiae deletion strains, locus YHR129C, strain ARP1, active compounds read low 1.01 | S. cerevisiae deletion strains, locus YHR200W, strain rpn10, active compounds read low 1.03 | S. cerevisiae deletion strains, locus YIL066C, strain RNR3, active compounds read low 1.02 | S. cerevisiae deletion strains, locus YIL073C, strain SPO22, active compounds read low 1.08 | S. cerevisiae deletion strains, locus YIL125W, strain kgd1, active compounds read low 1.02 | S. cerevisiae deletion strains, locus YIR030C, strain dcg1, active compounds read low 1.02 | S. cerevisiae deletion strains, locus YJL095W, strain BCK1, active compounds read low 1.01 and 0.981 | S. cerevisiae deletion strains, locus YJL134W, strain LCB3, active compounds read low 1.01 | S. cerevisiae deletion strains, locus YJL168C, strain set2, active compounds read low 1.02 | S. cerevisiae deletion strains, locus YJL187C, strain SWE1 (second series), active compounds read low 1.02 | S. cerevisiae deletion strains, locus YJR043C, strain POL32, active compounds read low 0.995 | S. cerevisiae deletion strains, locus YJR066W, strain TOR1, active compounds read low 0.872 | S. cerevisiae deletion strains, locus YJR075W, strain HOC1, active compounds read low 1 | S. cerevisiae deletion strains, locus YKL009W, strain mrt4, active compounds read low 1.02 | S. cerevisiae deletion strains, locus YKL068W, active compounds read low 1.03 | S. cerevisiae deletion strains, locus YKL085W, strain MDH1 (second series), active compounds read low 1.01 | S. cerevisiae deletion strains, locus YKL085W, strain MDH1, active compounds read low 1.01 | S. cerevisiae deletion strains, locus YKL190W, strain CNB1, active compounds read low 1.01 | S. cerevisiae deletion strains, locus YKR001C, strain vps1, active compounds read low 1.02 | S. cerevisiae deletion strains, locus YLR039C, strain RIC1, active compounds read low 1.03 | S. cerevisiae deletion strains, locus YLR058C, strain SHM2, active compounds read low 1.01 | S. cerevisiae deletion strains, locus YLR102C, strain apc9, active compounds read low 1.02 | S. cerevisiae deletion strains, locus YLR113W, strain HOG1, active compounds read low 1.01 | S. cerevisiae deletion strains, locus YLR262C, strain YPT6, active compounds read low 1.05 | S. cerevisiae deletion strains, locus YLR268W, strain sec22, active compounds read low 1.03 | S. cerevisiae deletion strains, locus YLR330W, strain CHS5, active compounds read low 1.01 | S. cerevisiae deletion strains, locus YLR342W, strain FKS1 (second series), active compounds read low 0.987 | S. cerevisiae deletion strains, locus YLR371W, strain rom2, active compounds read low 1.01 | S. cerevisiae deletion strains, locus YLR418C, strain cdc73, active compounds read low 1.04 | S. cerevisiae deletion strains, locus YML016C, strain PPZ1, active compounds read low 1.01 | S. cerevisiae deletion strains, locus YML032C, strain rad52, active compounds read low 1.02 | S. cerevisiae deletion strains, locus YML124C, strain tub3, active compounds read low 1.03 | S. cerevisiae deletion strains, locus YMR078C, strain ctf18, active compounds read low 1.04 | S. cerevisiae deletion strains, locus YMR223W, strain ubp8, active compounds read low 1.01 | S. cerevisiae deletion strains, locus YMR263W, strain SAP30, active compounds read low 1 | S. cerevisiae deletion strains, locus YMR307W, strain GAS1, active compounds read low 0.996 | S. cerevisiae deletion strains, locus YNL067W, strain RPL9B, active compounds read low 1 | S. cerevisiae deletion strains, locus YNL128W, strain TEP1, active compounds read low 1.01 | S. cerevisiae deletion strains, locus YNL153C, strain GIM3, active compounds read low 1 | S. cerevisiae deletion strains, locus YNL183C, strain NPR1, active compounds read low 0.883 | S. cerevisiae deletion strains, locus YNL233W, strain BNI4, active compounds read low 1.01 | S. cerevisiae deletion strains, locus YNL250W, strain rad50, active compounds read low 1.02 | S. cerevisiae deletion strains, locus YNL271C, strain bni1, active compounds read low 1.03 | S. cerevisiae deletion strains, locus YNL298W, strain CLA4, active compounds read low 1.04 | S. cerevisiae deletion strains, locus YNL307C, strain MCK1, active compounds read low 1.03 | S. cerevisiae deletion strains, locus YNL322C, strain KRE1, active compounds read low 1.01 | S. cerevisiae deletion strains, locus YNR052C, strain pop2, active compounds read low 1.03 | S. cerevisiae deletion strains, locus YOL006C, strain TOP1, active compounds read low 1.03 | S. cerevisiae deletion strains, locus YOL012C, strain htz1 1.51 | S. cerevisiae deletion strains, locus YOL147C, strain pex11, active compounds read low 1.02 | S. cerevisiae deletion strains, locus YOR061W, strain CKA2, active compounds read low 1.01 | S. cerevisiae deletion strains, locus YOR069W, strain VPS5, active compounds read low 1 | S. cerevisiae deletion strains, locus YOR136W, strain idh2, active compounds read low 1.02 | S. cerevisiae deletion strains, locus YOR144C, strain elg1, active compounds read low 1.02 | S. cerevisiae deletion strains, locus YOR184W, strain ser1, active compounds read low 1.03 | S. cerevisiae deletion strains, locus YOR231W, strain MKK1, active compounds read low 0.979 | S. cerevisiae deletion strains, locus YOR316C, strain cot1, active compounds read low 1.02 | S. cerevisiae deletion strains, locus YPL055C, strain LGE1, active compounds read low 1 | S. cerevisiae deletion strains, locus YPL241C, strain CIN2, active compounds read low 1.01 | S. cerevisiae deletion strains, locus YPL256C, strain CLN2, active compounds read low 0.941 | S. cerevisiae deletion strains, locus YPR119W, strain clb2, active compounds read low 1.02 | S. cerevisiae deletion strains, locus YPR141C, strain kar3, active compounds read low 1.03 | S. cerevisiae deletion strains, locus YPR163C, strain tif3, active compounds read low 1.02 | S. cerevisiae deletion strains, locus YPR167C, strain met16, active compounds read low 1.01 | S. cerevisiae deletion strains, strain wtn01, active compounds read low 1.02 | S. cerevisiae strains, strain wild type, active compounds read low 1
